PPARg SRC-3 ag: agonists of human PPARgamma SRC-3 coactivator recruitment | biochemical PPARgamma/SRC-3 coactivator recruitment assay | activation, % at 8 µM | 200,000 tested, 0.26% active | P37231; in the data active means activation above about 23%
Target sequence (P37231 whole entry, looked up): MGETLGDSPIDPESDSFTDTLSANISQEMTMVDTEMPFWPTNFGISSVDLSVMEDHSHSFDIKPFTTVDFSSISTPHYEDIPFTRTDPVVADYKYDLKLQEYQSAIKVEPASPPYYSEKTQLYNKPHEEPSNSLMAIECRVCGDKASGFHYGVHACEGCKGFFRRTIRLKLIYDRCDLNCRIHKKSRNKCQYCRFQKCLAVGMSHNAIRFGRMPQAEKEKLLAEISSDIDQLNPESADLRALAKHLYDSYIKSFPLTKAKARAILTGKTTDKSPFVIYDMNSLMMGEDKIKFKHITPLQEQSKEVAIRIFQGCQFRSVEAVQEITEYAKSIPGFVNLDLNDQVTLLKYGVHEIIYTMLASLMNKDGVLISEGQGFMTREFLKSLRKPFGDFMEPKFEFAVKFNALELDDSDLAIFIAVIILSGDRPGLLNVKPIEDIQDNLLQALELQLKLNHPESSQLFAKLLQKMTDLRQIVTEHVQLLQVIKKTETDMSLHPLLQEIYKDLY
SRC3 TRFRET art: counter-screen for PPARgamma SRC-3 recruitment agonists: TR-FRET artefact; 99,000 tested, 0.39% active; TR-FRET ratio at 8 µM; PPARgamma/SRC-3 format; hits give high values
SRC2 TRFRET art: counter-screen for PPARgamma SRC-2 recruitment agonists: TR-FRET artefact; 200,000 tested, 0.4% active; AID 1049; TR-FRET ratio at 8 µM; hits give high values
PPARg SRC1 recr: agonists of human PPARgamma SRC-1 coactivator recruitment | activation, % at 8 µM | P37231 | PPARgamma-SRC-1 coactivator recruitment biochemical assay | 200,000 tested, 0.41% active | AID 631; in the data active means activation above about 19%
PPARg SRC-2 ag: promotes SRC-2 coactivator recruitment by human PPARgamma | 200,000 tested, 0.34% active | P37231 | activation, % at 8 µM | PPARgamma LBD-SRC-2 recruitment, biochemical | AID 1032; in the data active means activation above about 22%
SRC1 TRFRET art: counter-screen for PPARgamma SRC-1 recruitment agonists: TR-FRET artefact | TR-FRET detection artefact counter-screen, emission ratio; hits give high values | TR-FRET ratio at 8 µM | 99,000 tested, 0.34% active | AID 1051; in the data active means TR-FRET ratio above about 2300
Each line names hits and unclear results; the compound was inactive in the other large screens. This is a sample that favours compounds with a hit; in the whole collection about 0.84% have one here. Unless noted, no stated cut-off is given here; in the data, active means TR-FRET ratio above about 2000; inactive means the rest.

Cc1cccc(C)c1-n1c(C)nn(CC2CC2)c1=O	none
Cc1nc(SCC(=O)Nc2ccc(F)cc2)c(C#N)c(C)c1CC(=O)c1ccc(Br)cc1	PPARg SRC1 recr 22 (no result: SRC3 TRFRET art, SRC1 TRFRET art)
CS(=O)(=O)N(CC(=O)NCc1ccncc1)Cc1ccc(Cl)cc1	PPARg SRC-3 ag 27.9 (no result: SRC3 TRFRET art, SRC1 TRFRET art)
CCC(=O)Nc1ccc(C(=O)N/N=C/c2ccc([N+](=O)[O-])cc2)cc1	SRC1 TRFRET art 2345
Cc1ccc2nc(C)c3c(c2c1)COC3	none
C=CCc1cccc2cc(C(=O)Nc3ccccc3C(=O)O)c(=O)oc12	none
O=C(CCCCCn1c(=S)[nH]c2ccc(N3CCOCC3)cc2c1=O)NCc1ccccc1Cl	SRC3 TRFRET art 3063
CCOc1ccc(-n2c3nc4ccccc4nc3c3c(=O)n(Cc4ccco4)cnc32)cc1	PPARg SRC-3 ag 84.0, PPARg SRC1 recr 45.2 (no result: SRC3 TRFRET art, SRC1 TRFRET art)
COc1ccc(-c2oc3ncnc(NCCCN4CCOCC4)c3c2-c2ccc(OC)cc2)cc1	none (no result: SRC3 TRFRET art, SRC1 TRFRET art)
Cn1c(N)c(C(=O)c2ccc(Cl)cc2)c(=O)n(C)c1=O	none
COc1ccc(/C=N/NC(=O)c2ccc(Br)cc2)c(OC)c1	none
COc1ccc(-c2csc(N(CCc3ccc(OC)c(OC)c3)C(=O)COc3ccccc3)n2)cc1	SRC2 TRFRET art 2007 (no result: SRC3 TRFRET art, SRC1 TRFRET art)
CCOc1ccc(N2CSC3=C(C#N)C(c4ccco4)CC(=O)N3C2)cc1 (stereo not given)	PPARg SRC-2 ag 25 (no result: SRC3 TRFRET art, SRC1 TRFRET art)
Cc1cccc(N2C(=O)CC(Sc3nc(C)cc(C)n3)C2=O)c1 (stereo not given)	none (no result: SRC3 TRFRET art, SRC1 TRFRET art)
C/C(=N\NC(=O)CCc1ccc(S(=O)(=O)N2CCOCC2)cc1)c1ccc(Br)cc1	none
CC(C)Cc1c2c([nH]c(=S)c1C#N)CCCC2	none
CC1C(Br)C(=O)NC(=O)N1Cc1ccccc1 (stereo not given)	PPARg SRC1 recr 20.9
O=C(O)C1CCN(c2ccc(Cl)nn2)CC1	none
NC(=S)NN=C1c2cc(S(=O)(=O)N3CCOCC3)ccc2-c2ccc(S(=O)(=O)N3CCOCC3)cc21	SRC1 TRFRET art 2316
Cc1ccc(Sc2c(C=O)c3ccccc3n2C)cc1	none (no result: SRC3 TRFRET art, SRC1 TRFRET art)
COc1ccc(N2CCN(C(=O)c3ccc(Cn4c(=S)[nH]c5ccc(N6CCOCC6)cc5c4=O)cc3)CC2)cc1	none
CCCNC(=O)C(CC)NS(=O)(=O)c1ccc(OC)cc1 (stereo not given)	PPARg SRC-3 ag 44 (no result: SRC3 TRFRET art, SRC1 TRFRET art)
CCOC(=O)N/N=C(/C)c1ccc(N2C(=O)C3CCCCC3C2=O)cc1 (stereo not given)	none
COc1ccc(C2CC(c3cccs3)=NN2C(=O)COC(=O)c2cncc(Br)c2)cc1OC (stereo not given)	SRC3 TRFRET art 2284
COc1ccc(S(=O)(=O)N2CCC(N3CCN(Cc4ccccc4)CC3)CC2)cc1	none
O=C(NCc1ccc2c(c1)OCO2)Nc1ccc2nsnc2c1	SRC2 TRFRET art 2378, PPARg SRC-2 ag 66.8
Cc1ccc(S(=O)(=O)N2CCCN(c3nc4cc(C)ccc4cc3C#N)CC2)cc1	SRC2 TRFRET art 3009 (no result: SRC3 TRFRET art, SRC1 TRFRET art)
Nc1ccccc1C(=O)NCc1ccc(Cl)cc1	none
COc1ccc(NC(=O)CSc2c3c(nc4cc(Cl)ccc24)CCCC3)cc1OC	none
O=C(CSc1nnc(-c2ccco2)n1-c1ccccc1)N1CCc2ccccc21	none (no result: SRC3 TRFRET art, SRC1 TRFRET art)
COc1ccc([N+](=O)[O-])cc1N(CC(=O)NCCC1=CCCCC1)S(C)(=O)=O	none
Cc1cc(N2C3CCC2CC(O)(c2ccc(F)cc2)C3)nc(-c2ccccc2)n1 (stereo not given)	none (no result: SRC3 TRFRET art, SRC1 TRFRET art)
CC(C)Cc1nc2sc3c(NCc4ccco4)ncnc3c2c2c1COC(C)(C)C2	SRC2 TRFRET art 4130, PPARg SRC-2 ag 105.8 (no result: SRC3 TRFRET art, SRC1 TRFRET art)
O=C(CSc1nnc(-c2cccs2)n1-c1ccccc1)N1CCc2ccccc21	PPARg SRC1 recr 30 (no result: SRC3 TRFRET art, SRC1 TRFRET art)
Cc1cc(C)c2nc(SCC(=O)N3CC(=O)Nc4ccccc43)c(C#N)cc2c1	SRC2 TRFRET art 3300 (no result: SRC3 TRFRET art, SRC1 TRFRET art)
CC(/C=N/NC(=O)NC1CCCCC1)=C\c1ccccc1	SRC2 TRFRET art 2081
Fc1cc(F)cc(NC(=S)Nc2ccccc2N2CCOCC2)c1	none
CCS(=O)(=O)N1CCN(C2CCC(c3ccccc3)CC2)CC1 (stereo not given)	PPARg SRC1 recr 20.2 (no result: SRC3 TRFRET art, SRC1 TRFRET art)
Cn1c2ccccc2c2cc(C(=O)OCC(=O)N3CC(=O)Nc4ccccc43)sc21	SRC2 TRFRET art 2536 (no result: SRC3 TRFRET art, SRC1 TRFRET art)
CC(=O)c1ccc(NC(=O)CSc2ccc3nnc(-c4cccnc4)n3n2)cc1	none
O=C(c1ccc(Cn2c(=S)[nH]c3ccc(N4CCOCC4)cc3c2=O)cc1)N1CCN(c2ccc(F)cc2)CC1	SRC3 TRFRET art 3426, SRC2 TRFRET art 2803, SRC1 TRFRET art 3474
Cc1ccc(S(=O)(=O)c2cn(Cc3ccc(F)cc3)c3cc4c(cc3c2=O)OCO4)cc1	SRC3 TRFRET art 2414
CC(=O)Nc1cccc(NC(=O)c2cc(-c3cccnc3)nc3ccc(Br)cc23)c1	none (no result: SRC3 TRFRET art, SRC1 TRFRET art)
COc1ccc(NC(=O)CSc2ccc3c4c(cccc24)C(=O)c2ccccc2-3)cc1	PPARg SRC-3 ag 43 (no result: SRC3 TRFRET art, SRC1 TRFRET art)
O=C(NNC(=O)C1CC2CCC1C2)c1sc2ccccc2c1Cl (stereo not given)	none
CCN=C(NCC)SC1CC(=O)N(c2ccc(F)cc2)C1=O (stereo not given)	none
CCN(CC)c1ccc(C=Nc2cc(C)ccc2C)c(O)c1	PPARg SRC1 recr 20.9
O=C1c2cccc(OCC(=O)N3CCCc4ccccc43)c2CCN1Cc1ccccc1	PPARg SRC1 recr 24
CC(C)n1nnc2c(=O)oc3ccccc3c21	none
COC(=O)c1cccc(NC2CC(=O)N(c3ccc(OC)c(OC)c3)C2=O)c1 (stereo not given)	SRC1 TRFRET art 2727
Cc1cc(Cl)ccc1OCC(=O)NCCCN1CCOCC1	none (no result: SRC3 TRFRET art, SRC1 TRFRET art)
CCOC(=O)c1sc2nccc(N(C)C)c2c1N=CN(C)C	PPARg SRC-3 ag 27 (no result: SRC3 TRFRET art, SRC1 TRFRET art)
[O-]/C(=C(\C(=S)Nc1ccccc1F)[n+]1ccccc1)c1ccc(-c2ccccc2)cc1	SRC1 TRFRET art 2348
COc1cccc(NC(=O)Cn2c(=O)n(CC3CCCO3)c(=O)c3ccccc32)c1 (stereo not given)	none (no result: SRC3 TRFRET art, SRC1 TRFRET art)
CCCCn1c(=S)[nH]c2ccc(N3CCOCC3)cc2c1=O	none
COc1ccc(N2C(=O)CC(Nc3ccc(C(=O)O)cc3)C2=O)cc1OC (stereo not given)	none
Cc1cccc(N2C(=O)CC(Sc3nc(-c4ccccc4)c4cc(Cl)ccc4n3)C2=O)c1 (stereo not given)	SRC2 TRFRET art 2388 (no result: SRC3 TRFRET art, SRC1 TRFRET art)
CC(C)OC(=O)CSc1nc2cc3c(cc2cc1C#N)OCO3	PPARg SRC1 recr 54.2 (no result: SRC3 TRFRET art, SRC1 TRFRET art)
CC(=O)CCc1ccc(OC(=O)c2cccnc2)cc1	SRC2 TRFRET art 1983, PPARg SRC-2 ag 26 (no result: SRC3 TRFRET art, SRC1 TRFRET art)

Screening results as filed in PubChem.
